The panel holds about 83,000 compounds, 20% with a hit somewhere; the sample as a whole holds those more often.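 48-hour exposure, single concentration, 96-well plates; percent growth endpoint where 0 means no net growth. Active: below 10.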 Values without a mark were called inactive. Calls of active or inactive are those of the source.

From PubChem BioAssay (NCI) come the findings set out here.

Holding throughout (assay): NCI-60 one-dose screen, 48 h (100 = growth as untreated, 0 = no growth, -100 = all killed)
Common to all, as to details: 10 µM unless noted

The subject of experiment [1] is NCI-H23 lung.
Experiment [2] concerns NCI-H226 lung.
Experiment [3] has as its system NCI-H322M lung.
Experiment [4] has as its system HOP-62 NSCLC.
Experiment [5] has as its system NCI-H460 lung.
The subject of experiment [6] is HOP-92 NSCLC.
The subject of experiment [7] is NCI-H522 lung.
Experiment [8] relates to A549/ATCC NSCLC.
For experiment [9], the system named is 786-0 renal.
Experiment [10] relates to COLO 205 colon.
Experiment [11] concerns DU-145 prostate.
Experiment [12] has as its system K-562 leukemia.
Experiment [13] deals with MALME-3M melanoma.
The subject of experiment [14] is MDA-MB-231 breast.
Experiment [15] concerns SF-268 CNS.
Experiment [16] deals with SF-295 CNS.
The test system of experiment [17] is SF-539 CNS.
Experiment [18] has as its system UACC-257 melanoma.
For experiment [19], the system named is M14 melanoma.
Experiment [20] relates to RXF 393 renal.

For `CN(C)c1ccc(N=C2C=CC(=O)C=C2)cc1`, the growth in experiment [1] is 84.5%; in experiment [2] it was 95.1%; in experiment [3], 75%; in [4], 107%; in [5], 97.1%; in experiment [6] it was 77.5%. The growth in experiment [7] is 72%; in [8] it was 102%; in [9], 98.4%; in experiment [10] it was 36.3%; in experiment [11] it was 112%; in experiment [12], 64.2%. The growth in experiment [13] is 85.8%; in [14], 46.4%; in experiment [15], 101%; in experiment [16], 95.1%; in [17], 65%; in experiment [18], 119%. Besides, the growth in experiment [19] is 95.6%.

As to `CC(C)(C)CC(C)(C)c1ccc(OCCOCC[N+](C)(C)CC(=O)[O-])cc1`, the growth is 108% in [1]; 105% in [2]; 111% in experiment [3]; 106% in [4]; 110% in [5]; 105% in experiment [6]. Further, the growth in experiment [7] is 103%; in [8], 101%; in [9], 106%; in [10], 105%; in [11] it was 114%; in experiment [12] it was 105%. Also, the growth in [13] is 102%; in experiment [14], 112%; in experiment [20] it was 134%; in [15], 109%; in [17], 104%; in experiment [18], 100%. In addition, the growth in experiment [19] was 104%.

Turning to `COc1ccc2c(c1)c(-c1nc(-c3c[nH]c4ncccc34)cs1)cn2C`, the growth in experiment [1] was 71.8%; in experiment [2] it was 80.6%; in experiment [3] it was 46.6%; in experiment [4], 90.4%; in experiment [5], 40.1%; in [6] it was 60.7%. For the same compound, the growth in [7] was 77.9%; in [8] it was 81.7%; in experiment [9], 70.1%; in experiment [10], 83.7%; in [11], 72.5%; in [12], 41%. Further, the growth in experiment [14] is 55.3%; in experiment [20], 57.2%; in experiment [15], 97%; in experiment [16], 86%; in experiment [17], 66.2%; in [18] it was 85.1%. The growth in experiment [19] is 63.7%.

In the case of `Cc1c(C)c2c(c(C)c1NC(=O)CCCCCCC(=O)O)CCC(C)(CCCC(C)CCCC(C)CCCC(C)C)O2` (centres undefined), the growth in experiment [1] was 85.7%; in experiment [2], 95.2%; in experiment [3] it was 91.7%; in [4] it was 109%; in [5], 69.7%; in experiment [6] it was 82%. The growth in experiment [7] was 52%; in experiment [8], 20.4%; in experiment [9] it was 75.2%; in [10], 98.4%; in experiment [11] it was 86.1%; in experiment [12] it was 39.2%. The growth in experiment [14] is 101%; in experiment [20], 98.9%; in [15], 78.3%; in experiment [16] it was 71.4%; in experiment [17] it was 89.9%; in experiment [18] it was 95.2%.

For `O=C1C=C(C(O)c2ccc(O)cc2)C(=O)c2ccccc21` (centres undefined), the growth in experiment [1] is 89.2%; in experiment [2], 112%; in experiment [3] it was 95.2%; in [4], 116%; in experiment [5] it was 107%; in experiment [6], -2.83% (active). Also, the growth in [7] was 92.8%; in experiment [8] it was 104%; in experiment [9] it was 106%; in experiment [10], 100%; in [11], 107%; in [12], 97.2%. The growth in experiment [13] was 95.6%; in experiment [14], 83.5%; in [20], 147%; in experiment [15], 108%; in experiment [17] it was 106%; in experiment [18], 107%. Besides, the growth in [19] was 79.5%.

As for `CCOc1ccc(NC(=O)c2ccccc2-c2ccccc2C(=O)O)cc1`, the growth was 109% in experiment [1]; 104% in experiment [2]; 106% in experiment [3]; 106% in [4]; 113% in experiment [5]; 106% in [6]. Besides, the growth in experiment [7] was 104%; in experiment [8], 107%; in experiment [9] it was 105%; in experiment [10] it was 113%; in [11], 106%; in experiment [12] it was 90.2%. Moreover, the growth in experiment [14] is 107%; in experiment [20] it was 114%; in experiment [15] it was 105%; in experiment [16], 115%; in experiment [17], 117%; in experiment [18], 112%. In addition, the growth in [19] is 113%.

In the case of `CC(=O)O[C@H]1CC[C@@]2(C)C(=CC[C@@H]3[C@@H]2CC[C@]2(C)C(=O)N(O)C(=O)C[C@@H]32)C1`, the growth in experiment [1] is 68%; in experiment [2], 107%; in [3], 91.9%; in [4] it was 68.5%; in experiment [5], 60.8%; in experiment [6] it was 93%. In addition, the growth was 75.5% in experiment [7]; 86.9% in [8]; 81.1% in experiment [9]; 112% in experiment [10]; 86.9% in experiment [11]; 49.9% in experiment [12]. Besides, the growth in [14] is 97.9%; in experiment [20], 74%; in [15], 91.7%; in experiment [16] it was 98.9%; in [17] it was 105%; in experiment [18], 106%. In experiment [19], the growth is 96.4%.

Regarding `Cn1cc(-c2nc(-c3c[nH]c4ncccc34)cs2)c2cc(Cl)ccc21`, the growth was 69.5% in experiment [1]; 81.8% in experiment [2]; 47.8% in [3]; 86% in experiment [4]; 47% in experiment [5]; 40.4% in experiment [6]. Moreover, the growth is 52.2% in experiment [7]; 43% in [8]; 46.2% in [9]; 80.2% in [10]; 54.4% in experiment [11]; 9.43% (active) in experiment [12]. The growth in [14] was 55.3%; in experiment [20], 63.4%; in [15], 65.4%; in [16], 24.4%; in experiment [17] it was 71.7%; in experiment [18], 56%. Also, in experiment [19], the growth is 42.2%.

In the case of `COc1ccc2c(c1)C/C(=C\c1cc(-c3ccc4c(c3)OCO4)n[nH]1)C2=O`, the growth in experiment [1] is 111%; in experiment [2], 86.5%; in [3] it was 113%; in experiment [4], 102%; in experiment [5], 92.6%; in experiment [6], 87.2%. Also, the growth in experiment [7] was 105%; in experiment [8], 95.7%; in experiment [9] it was 106%; in [10], 105%; in [11], 112%; in experiment [12] it was 60.1%. For the same compound, the growth was 112% in experiment [13]; 79.7% in experiment [14]; 95.6% in experiment [20]; 106% in [15]; 92.4% in experiment [17]; 103% in [18]. In addition, in [19], the growth was 97.2%.

Regarding `CC(C)(C)c1ccc(OP(=S)(N/N=C/c2ccccc2O)Oc2ccc(C(C)(C)C)cc2)cc1`, the growth in [1] is 58.1%; in experiment [2] it was 58.6%; in experiment [3], 76.3%; in experiment [4], 91.7%; in experiment [5] it was 87%; in experiment [6] it was 70.6%. Further, the growth is 12.1% in [7]; 56.7% in experiment [8]; 68.6% in experiment [9]; 79.7% in experiment [10]; 92% in [11]; 59% in experiment [12]. In addition, the growth in experiment [13] was 86.8%; in experiment [14] it was 63.5%; in experiment [20] it was 87.3%; in experiment [15], 69.8%; in [17], 66.8%; in experiment [18], 59.8%. Also, the growth in experiment [19] was 77.7%.

Turning to `O=C(N/N=C\c1ccccc1O)C1CC1`, the growth in [1] was 116%; in experiment [2], 104%; in [3], 88.8%; in experiment [4] it was 105%; in experiment [5] it was 115%; in experiment [6], 90.8%. For the same compound, the growth is 98.1% in experiment [7]; 102% in [8]; 105% in experiment [9]; 109% in [10]; 108% in experiment [11]; 113% in [12]. Further, the growth in experiment [14] is 103%; in [20], 112%; in experiment [15] it was 98.7%; in [16], 110%; in [17], 110%; in [18] it was 94.7%. Moreover, the growth in experiment [19] is 109%.

As to `COC(c1ccccc1)(c1ccccc1)c1ccccc1`, the growth in experiment [1] is 95.4%; in experiment [2], 101%; in experiment [3], 102%; in experiment [4] it was 106%; in [5], 101%; in experiment [6] it was 147%. Further, the growth in experiment [7] is 116%; in [8], 104%; in [9] it was 93%; in experiment [10], 123%; in experiment [11] it was 108%; in experiment [12], 109%. Also, the growth in experiment [13] is 95.4%; in experiment [14] it was 102%; in [15], 98.5%; in experiment [16], 90.7%; in [17], 102%; in experiment [18] it was 122%. Further, the growth in experiment [19] was 136%.

As for `Cc1cc(Cl)c2c(N(C)C)cccc2n1`, the growth was 96% in experiment [1]; 101% in [2]; 89.9% in experiment [3]; 102% in experiment [4]; 104% in experiment [5]; 115% in experiment [6]. The growth was -75.5% (active) in experiment [7]; 100% in [8]; 102% in experiment [9]; 105% in experiment [10]; 106% in experiment [11]; 59.5% in [12]. Also, the growth in experiment [13] is 87.2%; in experiment [14] it was 92.8%; in experiment [20] it was 116%; in experiment [15], 111%; in experiment [17] it was 106%; in experiment [18] it was 102%. Also, in experiment [19], the growth was 92%.

Regarding `Nc1nc(Br)nc2c1ncn2C1CC(O)C(CO)O1` (centres undefined), the growth was 20.2% in [1]; 89.6% in experiment [2]; 83.6% in experiment [3]; 47% in experiment [4]; 97.9% in experiment [5]; 51.5% in experiment [6]. Moreover, the growth is 109% in experiment [7]; 51.4% in experiment [8]; 62.8% in experiment [9]; 62.8% in [10]; 52.7% in experiment [11]; 79% in experiment [12]. Moreover, the growth in experiment [13] is 90.2%; in experiment [14], 87.2%; in experiment [15], 73.9%; in experiment [16] it was 94.3%; in [17], 77.8%; in [18], 87.7%. In experiment [19], the growth was -0.9% (active).

Consider `Cn1cc(-c2nc(-c3cn(C)c4ncccc34)cs2)c2ccccc21`, for which the growth is 43.6% in experiment [1]; 66.9% in [2]; 58.5% in experiment [3]; 36.1% in experiment [4]; 16.7% in experiment [5]; 75.3% in experiment [6]. For the same compound, the growth is -1.88% (active) in experiment [7]; 38.8% in [8]; 39.3% in experiment [9]; 32.8% in experiment [10]; 58.9% in [11]; 12.6% in [12]. The growth in experiment [14] was 48.6%; in experiment [20] it was 35.5%; in [15], 45.4%; in [16], 20.7%; in experiment [17], 27.6%; in [18], 60.6%. Besides, in experiment [19], the growth was 8.62% (active).
